For 3 compounds, % glutamate max results are on record in PubChem BioAssay AID2185 (Vanderbilt High Throughput Screening Facility, 2009).

Structures are written as SMILES. Results with a measured potency or affinity are listed apart. Unmarked numbers belong to inactive results. No rule for the calls is given here.

For the assay, the target named is Metabotropic glutamate receptor 4 (Rattus norvegicus) (UniProt P31423). The assay can be described thus: PubChem AID 2185. The settings on record: HEK/GIRK cells expressing rat mGluR4, thallium flux PAM; active compounds read high.
Chain of Metabotropic glutamate receptor 4 (Rattus norvegicus) (P31423 whole entry, looked up): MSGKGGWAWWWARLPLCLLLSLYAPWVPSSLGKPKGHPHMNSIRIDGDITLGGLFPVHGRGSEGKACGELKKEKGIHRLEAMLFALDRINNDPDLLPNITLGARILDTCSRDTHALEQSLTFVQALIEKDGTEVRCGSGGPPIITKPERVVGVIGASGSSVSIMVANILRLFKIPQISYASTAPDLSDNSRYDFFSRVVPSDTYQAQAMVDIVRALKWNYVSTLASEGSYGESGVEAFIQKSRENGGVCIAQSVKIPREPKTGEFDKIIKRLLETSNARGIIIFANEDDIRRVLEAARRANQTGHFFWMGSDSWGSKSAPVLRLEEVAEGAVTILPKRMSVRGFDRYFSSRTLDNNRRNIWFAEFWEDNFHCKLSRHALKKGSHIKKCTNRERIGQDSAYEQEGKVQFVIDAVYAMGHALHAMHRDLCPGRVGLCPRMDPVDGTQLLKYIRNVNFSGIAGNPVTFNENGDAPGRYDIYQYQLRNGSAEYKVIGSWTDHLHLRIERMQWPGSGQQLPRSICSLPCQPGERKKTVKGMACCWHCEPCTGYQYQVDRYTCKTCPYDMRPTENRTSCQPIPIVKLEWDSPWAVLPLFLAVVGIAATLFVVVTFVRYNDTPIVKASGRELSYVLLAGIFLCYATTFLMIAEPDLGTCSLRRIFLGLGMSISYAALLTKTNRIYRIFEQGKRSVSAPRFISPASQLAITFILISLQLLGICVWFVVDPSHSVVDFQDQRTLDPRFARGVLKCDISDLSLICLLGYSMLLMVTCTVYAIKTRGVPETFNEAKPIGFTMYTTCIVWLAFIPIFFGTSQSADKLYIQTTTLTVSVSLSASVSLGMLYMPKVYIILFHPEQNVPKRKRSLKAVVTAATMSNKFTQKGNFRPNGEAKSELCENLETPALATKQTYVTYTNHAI
Turning to `O=C(Nc1cccc(C(F)(F)F)n1)c1ccccn1`, the % glutamate max was 25.1%.

Take `O=C(Nc1ccc(N2CCCS2(=O)=O)cc1)c1ccccn1`: the % glutamate max was 30.1%.

Take `COc1cc(NC(=O)c2ccccn2)ncn1`: the % glutamate max was 25.5%.
